# Columns and labels:
# BMP2K = details: compound concentrations:3nM, 10nM, 30nM, 100nM, 300nM, 1000nM, 3000nM, 30000nM,R2:0.98755156955359502,slope:1.4167647234137799,EC50 Standard Error, by the legend:Standard error of the EC50 estimation as provided by the drc package.
# BMPR2 = details: compound concentrations:3nM, 10nM, 30nM, 100nM, 300nM, 1000nM, 3000nM, 30000nM,R2:0.93324573239730002,slope:2.2231806087315,EC50 Standard Error, by the legend:Standard error of the EC50 estimation as provided by the drc package.
# CCNH = details: compound concentrations:3nM, 10nM, 30nM, 100nM, 300nM, 1000nM, 3000nM, 30000nM,R2:0.984368608654974,slope:1.5961170242536,EC50 Standard Error, by the legend:Standard error of the EC50 estimation as provided by the drc package.
# CHEK1 = details: compound concentrations:3nM, 10nM, 30nM, 100nM, 300nM, 1000nM, 3000nM, 30000nM,R2:0.99154934454702504,slope:1.2455496028398201,EC50 Standard Error, by the legend:Standard error of the EC50 estimation as provided by the drc package.
# EPHA1 = details: compound concentrations:3nM, 10nM, 30nM, 100nM, 300nM, 1000nM, 3000nM, 30000nM,R2:0.96586410409124401,slope:0.42399886433003398,EC50 Standard Error, by the legend:Standard error of the EC50 estimation as provided by the drc package.
# EPHA7 = details: compound concentrations:3nM, 10nM, 30nM, 100nM, 300nM, 1000nM, 3000nM, 30000nM,R2:0.88780253900259998,slope:1.37394463734268,EC50 Standard Error, by the legend:Standard error of the EC50 estimation as provided by the drc package.
# FER = details: compound concentrations:3nM, 10nM, 30nM, 100nM, 300nM, 1000nM, 3000nM, 30000nM,R2:0.99765697857562097,slope:1.03588430141815,EC50 Standard Error, by the legend:Standard error of the EC50 estimation as provided by the drc package.
# FLT3 = details: compound concentrations:3nM, 10nM, 30nM, 100nM, 300nM, 1000nM, 3000nM, 30000nM,R2:0.96575906270431899,slope:1.4210084972678201,EC50 Standard Error, by the legend:Standard error of the EC50 estimation as provided by the drc package.
# FLT4 = details: compound concentrations:3nM, 10nM, 30nM, 100nM, 300nM, 1000nM, 3000nM, 30000nM,R2:0.97672359479992199,slope:1.0836870062150401,EC50 Standard Error, by the legend:Standard error of the EC50 estimation as provided by the drc package.
# INCENP = details: compound concentrations:3nM, 10nM, 30nM, 100nM, 300nM, 1000nM, 3000nM, 30000nM,R2:0.98280014886482903,slope:1.1847745210473,EC50 Standard Error, by the legend:Standard error of the EC50 estimation as provided by the drc package.
# IRAK4 = details: compound concentrations:3nM, 10nM, 30nM, 100nM, 300nM, 1000nM, 3000nM, 30000nM,R2:0.93116388715812703,slope:1.4824347437463801,EC50 Standard Error, by the legend:Standard error of the EC50 estimation as provided by the drc package.
# MAP3K11 = details: compound concentrations:3nM, 10nM, 30nM, 100nM, 300nM, 1000nM, 3000nM, 30000nM,R2:0.99429213742215306,slope:0.76505348781975802,EC50 Standard Error, by the legend:Standard error of the EC50 estimation as provided by the drc package.
# MAP4K2 = details: compound concentrations:3nM, 10nM, 30nM, 100nM, 300nM, 1000nM, 3000nM, 30000nM,R2:0.97693743702181501,slope:1.5044165115380901,EC50 Standard Error, by the legend:Standard error of the EC50 estimation as provided by the drc package.
# MARK2 = details: compound concentrations:3nM, 10nM, 30nM, 100nM, 300nM, 1000nM, 3000nM, 30000nM,R2:0.98471401601648001,slope:1.6013857186590299,EC50 Standard Error, by the legend:Standard error of the EC50 estimation as provided by the drc package.
# MARK3 = details: compound concentrations:3nM, 10nM, 30nM, 100nM, 300nM, 1000nM, 3000nM, 30000nM,R2:0.98601648224136496,slope:1.5139039229536799,EC50 Standard Error, by the legend:Standard error of the EC50 estimation as provided by the drc package.
# MARK4 = details: compound concentrations:3nM, 10nM, 30nM, 100nM, 300nM, 1000nM, 3000nM, 30000nM,R2:0.98999073963654005,slope:9.1146195696381707,EC50 Standard Error, by the legend:Standard error of the EC50 estimation as provided by the drc package.
# NEK1 = details: compound concentrations:3nM, 10nM, 30nM, 100nM, 300nM, 1000nM, 3000nM, 30000nM,R2:0.97961263644427599,slope:0.99029629152452003,EC50 Standard Error, by the legend:Standard error of the EC50 estimation as provided by the drc package.
# NUAK1 = details: compound concentrations:3nM, 10nM, 30nM, 100nM, 300nM, 1000nM, 3000nM, 30000nM,R2:0.91267183430565202,slope:2.53834648929845,EC50 Standard Error, by the legend:Standard error of the EC50 estimation as provided by the drc package.
# PAK4 = details: compound concentrations:3nM, 10nM, 30nM, 100nM, 300nM, 1000nM, 3000nM, 30000nM,R2:0.99818475591728295,slope:0.99089042450123299,EC50 Standard Error, by the legend:Standard error of the EC50 estimation as provided by the drc package.
# PDPK1;PDPK2P = details: compound concentrations:3nM, 10nM, 30nM, 100nM, 300nM, 1000nM, 3000nM, 30000nM,R2:0.91971580292243504,slope:1.29280126727837,EC50 Standard Error, by the legend:Standard error of the EC50 estimation as provided by the drc package.
substance,measurement,setting,value
TAK659,EC50,BMP2K,0.537 µM
same,Kd,BMP2K; read-out: apparent Kd,0.456 µM
same,EC50,BMPR2,0.325 µM
same,Kd,BMPR2; read-out: apparent Kd,0.257 µM
same,EC50,CCNH,1.73 µM
same,Kd,CCNH; read-out: apparent Kd,1.58 µM
same,EC50,CHEK1,0.149 µM
same,Kd,CHEK1; read-out: apparent Kd,0.133 µM
same,EC50,EPHA1,2.91 µM
same,Kd,EPHA1; read-out: apparent Kd,1 µM
same,EC50,EPHA7,0.81 µM
same,Kd,EPHA7; read-out: apparent Kd,0.617 µM
same,EC50,FER,0.316 µM
same,Kd,FER; read-out: apparent Kd,0.202 µM
same,EC50,FLT3,0.507 µM
same,Kd,FLT3; read-out: apparent Kd,0.313 µM
same,EC50,FLT4,0.564 µM
same,Kd,FLT4; read-out: apparent Kd,0.308 µM
same,EC50,INCENP,0.15 µM
same,Kd,INCENP; read-out: apparent Kd,0.15 µM
same,EC50,IRAK4,0.718 µM
same,Kd,IRAK4; read-out: apparent Kd,0.675 µM
same,EC50,MAP3K11,9.09 µM
same,Kd,MAP3K11; read-out: apparent Kd,7.19 µM
same,EC50,MAP4K2,0.595 µM
same,Kd,MAP4K2; read-out: apparent Kd,0.459 µM
same,EC50,MARK2,0.837 µM
same,Kd,MARK2; read-out: apparent Kd,0.762 µM
same,EC50,MARK3,0.68 µM
same,Kd,MARK3; read-out: apparent Kd,0.67 µM
same,EC50,MARK4,1.05 µM
same,Kd,MARK4; read-out: apparent Kd,1.05 µM
same,EC50,NEK1,0.589 µM
same,Kd,NEK1; read-out: apparent Kd,0.529 µM
same,EC50,NUAK1,1.02 µM
same,Kd,NUAK1; read-out: apparent Kd,0.312 µM
same,EC50,PAK4,0.336 µM
same,Kd,PAK4; read-out: apparent Kd,0.276 µM
same,EC50,PDPK1;PDPK2P,0.639 µM
same,Kd,PDPK1;PDPK2P; read-out: apparent Kd,0.639 µM
